“And” between values parts separate entries of the source, which are not always exact repeats. Equal entries are not always repeated. Results filed as inconclusive are left out. A call without a number means that no potency is given here. The source made the active and inactive calls. Calls come from the whole dose curve; as a rule, active = well fitted inhibition curve with a large enough effect in the repeat runs; inconclusive = weak or mixed curves; inactive = no such curve, though single readings can be large or run the other way.
Potency is the fitted concentration of half-maximal effect.

Cytochrome P450 3A4 (Homo sapiens), sequence (P08684 whole entry, looked up): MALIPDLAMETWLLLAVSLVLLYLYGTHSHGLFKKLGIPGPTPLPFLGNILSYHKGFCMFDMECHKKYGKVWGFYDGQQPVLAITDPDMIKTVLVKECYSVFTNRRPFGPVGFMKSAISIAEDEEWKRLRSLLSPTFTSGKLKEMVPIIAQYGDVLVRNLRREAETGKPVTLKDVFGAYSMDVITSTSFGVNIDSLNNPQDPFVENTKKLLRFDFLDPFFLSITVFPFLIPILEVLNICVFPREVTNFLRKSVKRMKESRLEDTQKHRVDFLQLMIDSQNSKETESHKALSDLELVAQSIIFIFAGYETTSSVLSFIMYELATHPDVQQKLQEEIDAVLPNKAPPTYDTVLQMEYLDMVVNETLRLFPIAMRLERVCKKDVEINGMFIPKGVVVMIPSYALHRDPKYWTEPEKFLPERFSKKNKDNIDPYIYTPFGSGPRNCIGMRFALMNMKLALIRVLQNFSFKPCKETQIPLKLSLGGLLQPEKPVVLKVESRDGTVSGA

The target of this assay is Cytochrome P450 3A4 (Homo sapiens) (UniProt P08684). Kind of assay: Cytochrome P450 Family 3 Subfamily A Member 4 (CYP3A4) small molecule antagonists: luciferase reporter qHTS assay (AID 1671201). Note: nearly all actives have a fitted effect of over 50% in size. The note with it: P450-Glo CYP3A4 enzyme, luciferin luminescence, 1 h; series mostly up to 115 µM. The essentials:
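Setup: enzyme-substrate mix, compound pin transfer, 10 min RT. Reaction: NADPH regeneration solution, 1 h RT. Readout: detection reagent stops turnover, luminescence measured after 20 min, expressed in relative luminescence units.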
Background: A reporter such as luciferase makes a cellular process visible.
As to `Cc1occc(=O)c1OC(=O)C(C)C`, the Potency entry is “inactive”.

In the case of `CC(C)CCCCCCc1ccc(O)cc1`, the Potency was 16.2 µM (active).

As to `O=C1OC2(c3ccc(O)cc3Oc3cc(O)ccc32)c2ccccc21`, the Potency entry was “inactive”.

For the compound `O=C(O)c1cn(-c2ccc(F)cc2)c2cc(N3CCNCC3)c(F)cc2c1=O`, the Potency result is “inactive”.

Regarding `CCCCCCCCCCCCCCCCCl`, the activity change, negative = inhibition is 3.48% [at 23.6 µM] (inactive).

In the case of `NC(Cc1ccc(Cl)cc1)C(=O)O` (stereo unspecified), the activity change, negative = inhibition was 0.0907% [at 0.435 µM] (inactive).

As for `CCC(CO)(CO)COCC(CC)(CO)CO`, the Potency entry is “inactive”.

Take `C=C(C)C1CC=C(C)C(OC(C)=O)C1` (stereo unspecified): the Potency result is “inactive”.

`O=C(O[C@@H]1Cc2c(O)cc(O)cc2O[C@@H]1c1cc(O)c(O)c(O)c1)c1cc(O)c(O)c(O)c1`: the Potency is 35.7 µM (active) and 48.5 µM (active).

`C[N+]1([O-])CCOCC1`: the Potency entry was “inactive”.

For the compound `O=C(O)Cn1cnnn1`, the Potency entry is “inactive”.

For the compound `CC(=O)CC(C)=O`, the Potency result was “inactive”.

With `CC(C)(C)c1cc(C(C)(C)C)c(O)c(C(C)(C)C)c1`, the Potency entry is “inactive”.

For `Cc1cc(C2(c3cc(C)c(O)cc3C)OS(=O)(=O)c3ccccc32)c(C)cc1O`, the Potency was 2 µM (active) and 2.52 µM (active).

Take `O=C(O)CCc1ccccc1`: the Potency result was “inactive”.

Take `CCN(CC)C(=O)Nc1ccc(OCC(O)CNC(C)(C)C)c(C(C)=O)c1` (stereo unspecified): the Potency entry was “inactive”.

As to `c1ccc2n[nH]nc2c1`, the Potency entry was “inactive”.

With `CCC[C@H](N[C@@H](C)C(=O)N1[C@H](C(=O)O)C[C@@H]2CCCC[C@@H]21)C(=O)OCC`, the Potency result is “inactive”.

Consider `CCCOC(=O)c1cc(O)c(O)c(O)c1`, for which the Potency result is “inactive”.

In the case of `Nc1cc(S(=O)(=O)O)cc2cc(S(=O)(=O)O)cc(O)c12`, the Potency result is “inactive”.

Take `CCn1c2ccccc2c2cc(N)ccc21`: the Potency is 1.77 µM (active) and 5.64 µM (active) and 31.7 µM (active).

`OCC(CO)N[C@H]1C[C@](O)(CO)[C@@H](O)[C@H](O)[C@H]1O`: the Potency entry is “inactive”.

For the compound `Nc1nc2ccccc2[nH]1`, the Potency entry was “inactive”.

`CC(C)(O)CCC(C)(C)O`: the Potency entry is “inactive”.

As for `CC(C)(C)NCC(O)COc1ccccc1OCC1CCCO1` (stereo unspecified), the Potency result was “inactive”.

Take `Cc1cc(OCCOCC[N+](C)(C)Cc2ccccc2)ccc1C(C)(C)CC(C)(C)C`: the Potency entry is “inactive”.

For `c1ccc2cc3c(ccc4ccccc43)cc2c1`, the Potency entry was “inactive”.

As for `COc1ccc(COC(C)=O)cc1`, the Potency result was “inactive”.

Consider `CCN(CC)c1ccc2c(C)cc(=O)oc2c1`, for which the Potency was 20.2 µM (active) and 31.7 µM (active).

On to `CCCCCCCCCCCCc1ccccc1O`, for which the Potency is 31.3 µM (active) and 63.3 µM (active).

As for `CN1C(=O)c2ccc([N+](=O)[O-])cc2C1=O`, the Potency was 39.9 µM (active).

In the case of `Cc1cc(C(C)(C)C)c(O)c(C(C)(C)C)c1`, the Potency entry is “inactive”.

`OCCN1CCNCC1`: the Potency entry is “inactive”.

For the compound `Cc1cccc(O)c1C`, the Potency entry was “inactive”.

Regarding `C1COC(NC(C2CC2)C2CC2)=N1`, the Potency entry was “inactive”.

For the compound `CCOC(=O)C(C)C(C)=O` (stereo unspecified), the Potency entry was “inactive”.

The values above are taken from PubChem BioAssay (Tox21).
